Screening results: PubChem, Broad Institute
LMP1 NFkB inh: reduces LMP1-driven NF-kappaB luciferase signal | LMP1-induced NF-kappaB luciferase reporter cells, luminescence | inhibition, % at 12.5 µM | actives 0.69% (n = 350,000) | AID 504558; in the data active = inhibition above about 41%; inconclusive = no clear call, values can overlap the other calls
LGR2 inh: blocks bursicon-induced cAMP signaling via Drosophila LGR2; AID 720647; actives 0.35% (n = 380,000); HEK293 LGR2, CRE-luciferase, bursicon-stimulated, 4 h; inhibition, % at 9.99 µM;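 active = drop in luminescence signal, shown as inhibition above about 50% in the replicate tests, limit read from the data, passing the limit was not always enough; inconclusive = probably only some replicates passing the limit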;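 also: agonist challenge used bursicon conditioned medium at about half maximal strength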
PGC1a acetyl inh: lowers PGC1a acetylation signal in U2OS cells | AlphaScreen anti-acetyl-lysine; with virally co-expressed GCN5 acetyltransferase | inhibition, % at 15.6 µM | actives 0.17% (n = 350,000);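 active = every replicate shows inhibition of at least 40%; inconclusive = mean inhibition at least 40% but some replicate below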
PAX8 reporter: lowers PAX8-driven luciferase in RMG-I cells | RMG-I TPO-luciferase reporter, SteadyGlo, 24 h | inhibition, % at 12.6 µM | actives 1.2% (n = 360,000) | AID 652154;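 active = mean replicate inhibition at least 60% with every replicate also reaching 60%; inconclusive = only one of the two criteria is met; inactive = mean below 60% and not all replicates reaching 60%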;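 also: luciferase light reporting Pax8 driven TPO promoter activity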
TRPM1 prom inh: MITF TRPM1 promoter inhibition in SK-MEL-5 cells. AID 488899. inhibition, % at 12.5 µM. SK-MEL-5 TRPM1 promoter luciferase, 24 h. actives 0.83% (n = 330,000);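 active = mean inhibition across replicates of 60% or more, whatever share of single replicates reaches that level; inconclusive = some that reach 60%, reason not given; inactive = mean inhibition across replicates below 60%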
EWS-Fli block: inhibitors of EWS/Fli oncoprotein transcriptional activity; A673 NR0B1-luciferase reporter, viability-normalised; inhibition, % at 12.6 µM; actives 0.67% (n = 350,000); AID 651661;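 active = mean inhibition of at least 50% after viability correction, with every replicate also passing that limit; inconclusive = mean reaches 50% but only one of two replicates passes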;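 also: firefly luciferase signal divided by Alamar Blue viability fluorescence both relative to DMSO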
Numbers stand for hits; – = inactive; ? = inconclusive; · = not tested or not shown; ! = not confirmed by another sample. This is a sample that favours compounds with a hit; in the whole collection about 2.2% have one here.

SMILES | LMP1 NFkB inh | LGR2 inh | PGC1a acetyl inh | PAX8 reporter | TRPM1 prom inh | EWS-Fli block
CNC[C@H]1Oc2c(NS(=O)(=O)c3cn(C)cn3)cccc2C(=O)N([C@H](C)CO)C[C@@H]1C | · | – | – | – | · | –
COCC(=O)N1CC(=O)N2[C@@H](CO)[C@H](c3ccc(-c4ccncc4)cc3)[C@@H]2C1 | · | – | 102 | – | · | –
Cc1ccc(S(=O)(=O)N(C)C[C@@H]2OCCCC[C@H](C)Oc3ccc(NS(=O)(=O)c4cccs4)cc3C(=O)N([C@H](C)CO)C[C@H]2C)cc1 | · | – | – | 78 | · | –
COc1ccccc1S(=O)(=O)N1C[C@H](O)COC[C@@H]2O[C@H](CC(=O)O)CC[C@H]21 | · | – | – | – | · | –
Cc1cccc(C(=O)O/N=C(\N)c2ccccn2)c1 | – | 100 | – | 84 | – | 77
O=C1C(N2CCOCC2)=C(n2nnc3ccccc32)C(=O)c2ccccc21 | 65 | · | 61 | 83 | 98 | ·
C#CCOCCOCCOCCNc1nc(N2CCN(C(=O)CCCCCCCCCCNC(=O)[C@H](CCCCN)n3cc(CCO)nn3)CC2)nc(N2CCN(C(=O)CCCCCCCCCCNC(=O)[C@H](CCCN=C(N)N)n3cc(C[C@@H](C)CC)nn3)CC2)n1 | – | · | · | · | 77.1 | ·
C[C@@H]1CCCCO[C@H](CN(C)Cc2ccncc2)[C@H](C)CN([C@@H](C)CO)C(=O)c2cc(NC(=O)Nc3ccc(C(F)(F)F)cc3)ccc2O1 | · | – | – | 92 | · | –
C[C@H]1CN([C@@H](C)CO)C(=O)c2cc(Br)cnc2O[C@H]1CN(C)C(=O)Nc1ccccc1 | · | – | – | · | · | –
O=C(N/N=C/c1ccccn1)c1cccc([N+](=O)[O-])c1 | – | – | – | – | – | –
CCCN(C)C[C@@H]1OCCCC[C@@H](C)Oc2ccc(NS(=O)(=O)c3ccc(C)cc3)cc2C(=O)N([C@H](C)CO)C[C@@H]1C | · | – | – | – | · | ·
C=CCn1c(SCc2cc(C(C)=O)ccc2OCC)nc2ccccc2c1=O | – | · | · | – | – | 53.9
CC(=O)c1c(NCCc2ccccc2)nc(=S)n(-c2ccccc2)c1C | – | 71.5 | – | – | – | –
O=C(CCl)N=c1sccn1Cc1ccccc1Cl | – | – | 52 | 100 | – | 63
COc1ccc2cc3c(N)nn(C(=O)Cc4c[nH]c5ccccc45)c3nc2c1 | 75 | 88 | · | – | 63 | –
O=C(/C=C/c1ccc([N+](=O)[O-])s1)N1CCCCC1 | – | – | – | – | 89 | –
CS(=O)(=O)N1CCN(c2ccc(NC(=O)c3ccc([N+](=O)[O-])o3)cc2)CC1 | – | – | · | 70.8 | 74.8 | –
Cc1noc(C)c1S(=O)(=O)N(C)C[C@H]1OCCCC[C@@H](C)Oc2ccc(NC(=O)NC3CCCCC3)cc2C(=O)N([C@H](C)CO)C[C@@H]1C | · | – | – | – | · | –
CC1=CC(=O)C=C(C)C1=NOS(=O)(=O)c1ccccc1 | – | – | – | · | – | ·
COc1cc(CN2C[C@@H]3N[C@H](C2)C3c2ccc(-c3ccccc3C)cc2)cc(OC)c1 (some centres not stated) | · | – | 105! | 73! | · | –
CN(C)CCNc1ncnc2c1sc1nc(N3CCOCC3)c3c(c12)CC(C)(C)SC3 | – | · | – | – | 76.8 | ·
C[C@H](CO)N1C[C@H](C)[C@H](CN(C)CC2CCCCC2)Oc2ccc(NS(=O)(=O)c3ccc(Cl)cc3)cc2CC1=O | · | – | – | 106.3 | · | –
C[C@@H]1CN([C@H](C)CO)C(=O)c2cc(C3=CCCC3)cnc2O[C@@H]1CN(C)C(=O)c1cccnc1 | · | – | – | – | · | –
Cc1ccc(C)c(S(=O)(=O)N2CCN(Cc3ccc(O)c4ncccc34)CC2)c1 | – | – | – | 73 | 74 | –
Cc1cccc(-c2ccc([C@H]3[C@H]4CN(C(=O)Cc5ccccn5)CC(=O)N4[C@H]3CO)cc2)c1 | · | – | – | – | · | –
SMILES | LMP1 NFkB inh | LGR2 inh | PGC1a acetyl inh | PAX8 reporter | TRPM1 prom inh | EWS-Fli block
Cc1ccc(-n2c(-c3ccc(Cl)cc3)c[n+]3c2CCC3)cc1 | – | – | – | – | – | –
COc1ccccc1S(=O)(=O)N[C@H]1CC[C@@H](CCNC(=O)C2CC2)O[C@@H]1CO | · | – | – | – | · | –
O=C(C[C@@H]1CC[C@H]2[C@@H](COC[C@@H](O)CN2CC2CCCCC2)O1)NCC1CC1 | · | – | – | – | · | –
C[C@@H]1CN([C@H](C)CO)C(=O)c2c(c3ccccc3n2C)-c2ccccc2CO[C@H]1CN(C)S(=O)(=O)c1cccc(F)c1 | · | – | – | 93 | · | –
C[C@@H]1CN([C@H](C)CO)C(=O)c2cccc(NC(=O)c3ccc(-c4nccs4)cc3)c2O[C@H]1CN(C)C(=O)NC1CCCCC1 | · | – | – | · | · | –
COc1ccc(Cl)c(Cn2c(NCc3ccco3)nc3c2c(=O)n(C)c(=O)n3C)c1 | 56 | – | – | · | – | ·
CC(C)C#Cc1ccc2c(c1)O[C@H](CN(C)C(=O)c1ccccn1)[C@@H](C)CN([C@@H](C)CO)S2(=O)=O | · | – | – | · | · | –
C/C(=N\NC(=O)c1ccccc1OCc1ccc(F)cc1)c1ccccn1 | – | – | – | – | 70 | –
CCCC(=O)NC1CCc2cc(OC)c(OC)c(OC)c2-c2ccc(OC)c(=O)cc21 (configuration not stated) | – | – | – | 78 | – | –
CO[C@@H](CN(C)C(=O)c1ccccc1F)[C@H](C)CN([C@@H](C)CO)S(=O)(=O)c1ccccc1 | · | – | – | · | · | –
